# High-throughput results deposited in PubChem by National Center for Advancing Translational Sciences (NCATS).
# Shiga inhibitor = A qHTS for Small Molecule Inhibitors of Shiga Toxin | AID 2315, 2010 | inhibition, % at 38.7 µM | Vero cells, Shiga toxin protein synthesis inhibition reporter | 290,000 tested, 9.2% active; in the data active = inhibition mostly above about 28%, no sharp cut-off; inactive = mostly below about 43%
# Pf growth 48h = Primary qHTS for delayed death inhibitors of the malarial parasite plastid, 48 hour incubation; P. falciparum luciferase growth in erythrocytes, 48 h; Potency, µM (series often up to 28.7 µM), usual class: inhibitors; 310,000 tested, 5.9% active
#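 Read-out is firefly luciferase luminescence from an integrated reporter in P. falciparum, so falling signal marks reduced parasite growth. Infected erythrocytes were at 2% hematocrit and 0.1% parasitemia (final) in Albumax-supplemented RPMI 1640.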
# CHX counter = Cycloheximide Counterscreen for Small Molecule Inhibitors of Shiga Toxin; cell reporter, cycloheximide protein synthesis inhibition counterscreen; max response, %; 300,000 tested, 12% active; AID 2314, 2010; in the data active = max response mostly above about 13%, no sharp cut-off; inactive = mostly below about 14%; also: read at 38.3 µM for the half of the compounds with a filed dose
# Lassa entry inh = qHTS for Inhibitors of binding or entry into cells for Lassa Virus; Lassa virus pseudotype entry inhibition, cell reporter; Potency, µM (series often up to 37.9 µM), hits mostly inhibitors; 300,000 tested, 1.2% active; AID 540256, 2011; calls by dose curve; tested in HEK293 cells; also: nearly all actives have a fitted effect of over 50% in size
# Pf growth 96h = Primary qHTS for delayed death inhibitors of the malarial parasite plastid, 96 hour incubation. P. falciparum luciferase reporter growth, 96 h. Potency, µM (doses to about 28.7 µM), usual class: inhibitors. 320,000 tested, 6.9% active. AID 504834, 2011
#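 Two-generation exposure (96 h) targets delayed-death phenotype. Reporter parasites carrying integrated firefly luciferase, in red cells at 2% hematocrit and 0.05% parasitemia final, kept at 37 C, 5% CO2; luminescence loss indicates inhibition.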
# Marburg entry inh = qHTS for inhibitors of binding or entry into cells for Marburg Virus | Marburg virus pseudotyped entry inhibition, cell reporter | Potency, µM (top dose mostly 37.8 µM), actives largely listed as inhibitors | 300,000 tested, 1.8% active | AID 540276, 2011; calls by dose curve; tested in HEK293 cells
# A number is an active result; 0 = inactive; ? = inconclusive; - = no result given. Only some compounds are listed: those with a hit (about 19% of all), similar ones and a draw of the others. Unless noted, calls follow the shape of the dose curve; as a rule, active = well fitted inhibition curve with a large enough effect; inconclusive = small, poorly fitted or top-dose-only effect, or another doubt; inactive = no such curve, though single readings can be large or run the other way.
SMILES,Shiga inhibitor,Pf growth 48h,CHX counter,Lassa entry inh,Pf growth 96h,Marburg entry inh
O=C1[C@H]2[C@@H](c3ccc(F)cc3)N3C(=O)N(c4cccc(Cl)c4)C(=O)[C@@]3(Cc3ccccc3)[C@H]2C(=O)N1C1CCCCC1,-,2.6µM,-,-,12µM,-
COc1ccc(C(=O)N/C(=C\c2ccccc2)C(=O)Nc2ccc(C(=O)O)cc2)cc1,0,0,0,-,0,-
CC1CCN(C(=O)c2ccc(NC(=O)C3CCCO3)cc2)CC1 (stereo not given),0,0,0,0,15µM,?
CCc1ccc(-c2csc(NC(=O)C3CCCO3)c2C(=O)OC(C)C)cc1 (stereo not given),0,?,0,?,?,?
CCOC(=O)c1sc(-c2ccccc2)cc1NC(=O)CSc1nnnn1C,0,?,0,0,?,?
O=C(NC1CC1)c1sc2cc(F)ccc2c1Cl,-,0,-,-,0,-
O=C(O)c1ccc(COc2ccc3ccccc3c2/C=C2/NC(=O)N(c3ccccc3)C2=O)cc1,0,5.9µM,0,0,?,0
CCC(c1nnnn1CCc1ccccc1)N(Cc1ccco1)Cc1cc2cc(C)cc(C)c2[nH]c1=O (stereo not given),0,12µM,0,?,0,?
COc1ccc(OCCC(=O)OCC(=O)NCCC2=CCCCC2)cc1,0,0,0,0,0,0
COc1ccc(C(=O)Nc2ncc3c(n2)CC(C)CC3=O)cc1 (stereo not given),0,0,19,0,0,0
Cc1cc(C)nc(N(C#N)Cc2ccccc2Cl)n1,0,-,0,-,0,-
O=C(N/N=C/c1ccc([N+](=O)[O-])cc1)c1cc(C2CC2)[nH]n1,0,0,0,-,?,-
O=C(Nc1cc(Br)ccc1O)c1cc(-c2cccs2)on1,78,?,22,0,0,0
Fc1ccc2nc(Nc3nc4c(F)cccc4s3)sc2c1,42,0,45,0,?,0
O=C1NC(c2cc(Cl)cc([N+](=O)[O-])c2O)Nc2ccccc21 (stereo not given),0,0,0,-,0,-
O=C(Nc1cccc(NC(=O)c2ccccc2Cl)c1)c1ccc([N+](=O)[O-])o1,0,?,0,?,0,?
O=C(CSCc1ccc(F)cc1)N1CCOCC1,81.5,-,58.3,0,0,0
O=c1cc(C(F)(F)F)c2sc(N3CCCCC3)nc2[nH]1,0,0,0,0,0,0
Cc1ccc(S(=O)(=O)N2CCC(=O)N(CCOC(=O)Nc3ccc(F)cc3)CC2)cc1,0,0,0,0,?,0
COCCNC(=O)/C(C#N)=C/c1ccc(SC)cc1,64.6,0,30.4,0,0,0
Cc1ccc(Nc2nc(Cl)nc(N(C)C#N)n2)cc1,0,0,0,0,7.4µM,?
CCN1C(=O)[C@H]2[C@@H](c3ccc(SC4CCCCC4)c(OC)c3)N3CCCC[C@@]3(C(=O)OC)[C@H]2C1=O,-,3.7µM,-,-,12µM,-
CCCCCCCNC(=O)C1(CC2CC(c3cccc(Br)c3)=NO2)CCN(C(=O)C2CCCC2)CC1 (stereo not given),-,5.2µM,-,-,9.3µM,-
CCOc1ccc(-c2nc(C#N)c(NCc3ccco3)o2)cc1,46,?,23,0,0,0
Cc1csc(CN(C)C(=O)CC2C(=O)NCCN2Cc2ccc(Cl)c(F)c2)n1 (stereo not given),0,0,0,-,9.3µM,-
SMILES,Shiga inhibitor,Pf growth 48h,CHX counter,Lassa entry inh,Pf growth 96h,Marburg entry inh
O=C(NCCCn1ccnc1)C(=O)NCC(c1ccco1)N1CCN(c2ccc(F)cc2)CC1 (stereo not given),0,?,0,-,0,-
Cc1ccc2nc(CSc3nnc(NC(=O)COc4ccccc4F)s3)cc(=O)n2c1,-,-,-,0,-,-
CCOC(=O)C(=CNNc1c(C)csc1C(=O)OC)C(=O)OCC,0,0,0,-,0,-
Cc1nn2cc(-c3ncc(C(F)(F)F)cc3Cl)cnc2c1Br,57,0,0,?,0,?
Cc1cc(C)c(CSc2ncc(-c3ccc([N+](=O)[O-])cc3)[nH]2)c(C)c1,0,?,0,0,?,?
O=C(OCc1cccc(F)c1)c1cc2ccccc2cc1O,-,0,0,0,?,0
COc1ccc(C2c3ccc(O)cc3Oc3ncn(CCCO)c(=N)c32)cc1 (stereo not given),0,?,0,-,?,-
Cc1ccc(CNC(=O)CCS(=O)(=O)c2cc3c(cc2Cl)NC(=O)CO3)o1,0,0,0,-,0,-
COc1cc(C(=O)NCc2ccc3c(c2)CCN3C(=O)c2ccncc2)cc(OC)c1OC,-,-,-,0,-,-
COc1cc(NC(=O)c2ccco2)c(OC)cc1NC(=O)c1cc(OC)c(OC)c(OC)c1,0,?,0,0,2.9µM,0
COc1ccccc1/C=C/c1nc(S(=O)(=O)c2ccccc2)c(N(C)C)o1,0,?,0,0,?,0
O=C(NC1CCN(Cc2ccccc2)CC1)c1ccccc1OCc1ccccc1Cl,0,?,0,10µM,?,?
COc1ccc(F)cc1C(=O)C1CCCN(C(=O)c2cccc(N(C)C)c2)C1 (stereo not given),0,5.86µM,0,-,?,-
CCCCn1c(N)c(N(CC(C)C)C(=O)COc2cc(C)ccc2Cl)c(=O)[nH]c1=O,-,0,-,0,0,0
Cc1[nH]c2ccccc2c1C(=O)CSC(=S)N(C)C1CCCCC1,0,?,0,?,0,0
Cc1nc2ccccn2c1C(=O)N/N=C/c1ccc2c(c1)OCO2,88,0,59,?,0,0
COc1c(C)cccc1C(=O)Nc1ccc(N2CCN(S(C)(=O)=O)CC2)cc1,95.8,0,35.3,0,0,0
O=C(CN1CCC(C(O)(c2ccccc2)c2ccccc2)CC1)Nc1ccccc1,0,10µM,0,?,?,23µM
Cc1csc2ncnc(N3CCN(C(=S)Nc4ccc(F)cc4F)CC3)c12,0,0,0,?,0,?
CCn1c(SCc2ccc(C(=O)Nc3nccs3)cc2)nnc1-c1ccc(N)cc1,0,10µM,20,0,-,?
O=C1NC(=O)/C(=C\c2ccc(Br)o2)S1,19.9,0,23.4,-,0,0
O=C(Nc1nc2ccc(F)cc2s1)c1cccc(S(=O)(=O)N2CCc3ccccc32)c1,0,0,24,0,?,?
O=C1c2ccccc2C(Nc2ccc3c(c2)OCO3)N1Cc1ccco1 (stereo not given),21,0,0,-,?,-
Cc1ccc(-c2cc(C(=O)Nc3c(C(=O)c4ccccc4)oc4ccccc34)no2)cc1F,-,-,-,0,-,?
COc1ccccc1OCCSc1nc2ccccc2c(=O)[nH]1,48,0,14,0,0,0
Cc1nn(-c2ccccc2)c(C)c1/C=N\NS(=O)(=O)c1ccc(Cl)cc1,0,-,0,0,0,0
